A selection: hits, their analogues and other compounds. The true share with any hit is near 2.3%.
Pf Dd2 growth: P. falciparum Dd2 growth inhibitors, primary screen, SYBR Green fluorescence, single dose replicates | 72 h; stronger effect = lower value | activity change, % at 10 µM | 2.3% of 94,000 active; in the data active = activity change below about -80%
C diff growth: C. difficile growth inhibitors, primary screen, HTS | Clostridium difficile clinical isolate growth, OD600, 24 h; stronger effect = lower value | growth activity, negative = inhibition, % at 16 µg/mL (by protocol) | 0.25% of 86,000 active | AID 1259249, 2017;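 active = mean growth activity at or below -80% and every replicate also at or below -80%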
Each line names hits and unclear results; the compound was inactive in the other large screens.

C[C@H](CO)N1C[C@H](C)[C@H](CN(C)S(=O)(=O)c2ccc(F)cc2)Oc2ccc(NS(=O)(=O)c3ccc(Cl)cc3)cc2C1=O	Pf Dd2 growth -93
C[C@@H]1CCCCO[C@@H](CN(C)S(=O)(=O)c2ccc(F)cc2)[C@@H](C)CN([C@@H](C)CO)C(=O)c2cc(NC(=O)C3CCCCC3)ccc2O1	none
COc1ccc2c3c([nH]c2c1)[C@H](CO)N(Cc1ccccc1)CC31CN(C(=O)Cc2ccccc2)C1	none (no result: C diff growth)
C[C@@H]1CN([C@H](C)CO)C(=O)c2cccc(NC(=O)Nc3cccc4ccccc34)c2O[C@H]1CN(C)C(=O)Nc1ccc(C(F)(F)F)cc1	none
COCC(=O)N1C[C@@H](C)[C@H](OC)CN(C)C(=O)c2ccc(NC(=O)c3cnccn3)cc2OC[C@H]1C	none
Cc1ccc(S(=O)(=O)N(C)C[C@@H]2OCCCC[C@H](C)Oc3ccc(NC(=O)C4CCCCC4)cc3C(=O)N([C@@H](C)CO)C[C@@H]2C)cc1	none (no result: C diff growth)
COC(=O)C(CC#Cc1ccc2c(c1)[C@]1(C(=O)N2)[C@H](c2ccc(OCCO)cc2)N2[C@H](c3ccccc3)[C@H](c3ccccc3)OC(=O)[C@H]2[C@@H]1C(=O)N1CCc2cc(OC)c(OC)cc2C1)C(=O)OC	none (no result: Pf Dd2 growth)
CO[C@H]1CN(C)C(=O)c2ccc(NC(=O)c3nc4ccccc4s3)cc2OC[C@@H](C)N(Cc2ccncc2)C[C@H]1C	none (no result: C diff growth)
C[C@@H]1CCCCO[C@H](CN(C)S(=O)(=O)c2ccccc2)[C@@H](C)CN([C@H](C)CO)C(=O)c2cc(NS(=O)(=O)c3cn(C)cn3)ccc2O1	none
C[C@@H]1CN([C@@H](C)CO)C(=O)c2cc(NC(=O)Nc3ccc4c(c3)OCO4)ccc2O[C@@H](C)CCCCO[C@H]1CN(C)C(=O)Nc1cccc2ccccc12	none
COc1ccc(S(=O)(=O)N(C)C[C@H]2OCCCC[C@H](C)Oc3ccc(NS(=O)(=O)c4ccc(Cl)cc4)cc3C(=O)N([C@@H](C)CO)C[C@H]2C)cc1	Pf Dd2 growth -88
C[C@@H]1CN([C@@H](C)CO)C(=O)c2cccc(NC(=O)c3nc4ccccc4s3)c2O[C@@H]1CN(C)Cc1ccc(C(=O)O)cc1	none
Cc1ccc(S(=O)(=O)Nc2ccc3c(c2)CC(=O)N([C@H](C)CO)C[C@H](C)[C@@H](CN(C)C(=O)Nc2c(C)noc2C)O3)cc1	none
C[C@H]1CN([C@@H](C)CO)C(=O)c2cc(NC(=O)Nc3ccc(C(F)(F)F)cc3)ccc2O[C@@H]1CN(C)C(=O)Nc1cccc2ccccc12	Pf Dd2 growth -95.2
COc1ccc2c3c([nH]c2c1)[C@@H](CO)N(C(=O)Nc1ccc(F)cc1)CC31CCN(Cc2cc(-c3ccccc3)on2)CC1	Pf Dd2 growth -83
OC[C@@H]1[C@@H](c2ccccc2)C2(CN(CC3CC3)C2)N1Cc1ccc(F)cc1	Pf Dd2 growth -87.5
COc1ccc(S(=O)(=O)N(C)C[C@H]2OCCCC[C@H](C)Oc3ccc(NC(=O)c4ccccc4)cc3C(=O)N([C@@H](C)CO)C[C@H]2C)cc1	Pf Dd2 growth -85
Cc1ccc(S(=O)(=O)N(C)C[C@H]2OCCCC[C@H](C)Oc3ccc(NC(=O)C4CCCCC4)cc3C(=O)N([C@H](C)CO)C[C@H]2C)cc1	Pf Dd2 growth -85 (no result: C diff growth)
COCCNC(=O)C[C@H]1CC[C@@H]2[C@H](COc3ccc(NC(=O)Nc4ccccc4)cc3C(=O)N2C)O1	none
C[C@@H]1CN([C@@H](C)CO)C(=O)c2cc(NC(=O)C3CCCCC3)ccc2O[C@@H](C)CCCCO[C@@H]1CN(C)S(=O)(=O)c1ccc(Cl)cc1	Pf Dd2 growth -81
COc1ccc(-c2ccc3c(c2)[C@H]2[C@H](CCN2C(=O)C2CC2)[C@@H](CO)N3C)cc1	none
CCNC(=O)C[C@H]1CC[C@@H]2[C@H](COC[C@H](O)CN2C(=O)Nc2ccc(C(F)(F)F)cc2)O1	C diff growth -88
C[C@@H]1CN([C@H](C)CO)C(=O)c2cc(N(C)C)ccc2O[C@@H](C)CCCCO[C@H]1CN(C)C(=O)c1ccccc1	none
COc1cccc(NC(=O)N[C@H]2CC[C@@H](CC(=O)NCc3ccccn3)O[C@H]2CO)c1	none
CC(C)NC(=O)N(C)C[C@H]1OCCCC[C@H](C)Oc2ccc(NS(=O)(=O)c3ccccc3)cc2C(=O)N([C@@H](C)CO)C[C@H]1C	none
C[C@@H]1CCCCO[C@@H](CN(C)CC2CCCCC2)[C@H](C)CN([C@H](C)CO)C(=O)c2cc(NS(=O)(=O)c3cn(C)cn3)ccc2O1	none
CO[C@@H]1CN(C)C(=O)c2ccc(NC(=O)C3CC3)cc2OC[C@@H](C)N(C(=O)c2cnccn2)C[C@@H]1C	none
C[C@H]1CN([C@@H](C)CO)C(=O)Cc2cc(NC(=O)Nc3ccccc3)ccc2O[C@H]1CN(C)S(=O)(=O)c1cccs1	none
C[C@@H]1CN([C@@H](C)CO)C(=O)c2cccc(NC(=O)Nc3ccc(F)cc3)c2O[C@@H]1CN(C)Cc1ccc(C(=O)Nc2ccccc2N)cc1	Pf Dd2 growth -92
C[C@@H]1CN([C@@H](C)CO)C(=O)c2cccc(NC(=O)NC3CCCCC3)c2O[C@@H]1CN(C)S(=O)(=O)c1ccc(F)cc1	none

Screening data as filed in PubChem BioAssay.
